Measurements taken from PubChem BioAssay (EPA / NIEHS).
Records with an inconclusive call do not appear. Calls of active or inactive are those of the source. How the source made its calls: active means hit-call score of the fitted dose curve at least 0.9, where 1 is the maximum; inconclusive means response in the unintended direction; inactive means score below 0.9.

target: human Caspase 2 (CASP2), CASP2 (gene 835) (UniProt P42575); test: NVS_ENZ_hCASP2: NovaScreen (NVS) Enzymatic Assay for human Caspase 2 (CASP2) (AID 2283135)
Description: NVS_ENZ_hCASP2 is a biochemical, single-readout assay that uses extracted gene-proteins from E. coli in a cell-free assay. Measurements were taken 1 hour after chemical dosing in a 96-well plate.NVS_ENZ_hCASP2 is one of one assay component(s) measured or calculated from the NVS_ENZ_hCASP2 assay. It is designed to make measurements of enzyme activity, a form of enzyme reporter, as detected with fluorescence intensity signals by Fluorescence technology.Data from the assay component NVS_ENZ_hCASP2 was analyzed into 1 assay endpoint. This assay endpoint, NVS_ENZ_hCASP2, was analyzed in the positive analysis fitting direction relative to DMSO as the negative control and baseline of activity. Using a type of enzyme reporter, loss-of-signal activity can be used to understand changes in the enzymatic activity as they relate to the gene CASP2. Furthermore, this assay endpoint can be referred to as a primary readout, because this assay has produced multiple assay endpoints where this one serves a enzymatic activity function. To generalize the intended target to other relatable targets, this assay endpoint is annotated to the protease intended target family, where the subfamily is cysteine protease.
Binding assays used specific radioligands (tritiated, iodinated) with non-radioactive competitive displacement ligands in agonist or antagonist protocols (as indicated) and various reference compounds and inhibitors to titrate specific binding to receptors and transporters. Most enzyme assays (CYPs, kinases, phosphatases, proteases, HDACs) used recombinant protein and specific substrates (fluorescence mostly, some colorimetric and radioactive) and inhibitors, followed by a biochemical separation of substrate and product. All assays for the biochemical HTS were initially run in duplicate at a single concentration (10 uM for CYP450 assays and 25 uM for all others). Assay-chemical combinations meeting a pre-defined threshold (e.g., 30% inhibition and other criteria defined below) were then run in singleton concentration-response format with maximum concentration of 20 uM for CYPs and 50 uM for all others. Each assay was run with positive and negative controls, and concurrent controls on every plate. The follow-up (secondary) screen tested active chemical-pairs in concentration series, as well as a few additional assays not tested in the primary screen, some selected negative inactives, and several cases re-run in the concentration series for confirmatory purposes.

Chain of human Caspase 2 (CASP2), CASP2 (gene 835) (P42575 whole entry, looked up): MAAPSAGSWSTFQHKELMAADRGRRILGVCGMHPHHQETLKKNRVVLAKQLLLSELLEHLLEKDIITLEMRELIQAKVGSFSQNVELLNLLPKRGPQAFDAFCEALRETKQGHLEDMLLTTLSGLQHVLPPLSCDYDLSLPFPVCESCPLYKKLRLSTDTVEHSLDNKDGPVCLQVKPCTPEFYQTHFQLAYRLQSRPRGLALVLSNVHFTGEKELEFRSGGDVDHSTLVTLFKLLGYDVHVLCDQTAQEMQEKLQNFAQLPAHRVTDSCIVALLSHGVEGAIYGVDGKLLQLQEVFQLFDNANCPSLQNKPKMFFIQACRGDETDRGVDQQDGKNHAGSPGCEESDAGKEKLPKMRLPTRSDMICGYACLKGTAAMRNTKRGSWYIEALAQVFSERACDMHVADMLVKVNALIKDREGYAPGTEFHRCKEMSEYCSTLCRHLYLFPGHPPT

Row | Compound | outcome | AC50
1 | CN(C)CCCN(C)CCCN(C)C | inactive | 
2 | COc1ccc2cc(S(=O)(=O)N[C@H](CC(=O)N[C@H](Cc3ccc(CN4[C@H](C)CCC[C@@H]4C)cc3)C(=O)N(C)C(C)C)c3ccc4c(c3)OCO4)ccc2c1 | inactive | 
3 | CSc1ccc(Oc2ccc(S(N)(=O)=O)cc2CN(C)C)cc1C | inactive | 
4 | O=C(O)c1ccccc1C(=O)OCc1ccccc1 | inactive | 
5 | O=C1CCC(N2C(=O)c3ccccc3C2=O)C(=O)N1 (stereo not given) | inactive | 
6 | COc1cc(-c2nc(NC(=O)c3cc4cc(C)cc(C)c4n3CC(=O)O)sc2CCC2CCCCC2)c(OC)cc1Cl |  | 7.75 µM (active)
7 | Cc1nccn1-c1ccc(Sc2cccc(C3(C(N)=O)CCOCC3)c2)cc1 | inactive | 
8 | CC[C@@H]1C[C@H](N(Cc2cc(C(F)(F)F)cc(C(F)(F)F)c2)C(C)=O)c2cc(C(F)(F)F)ccc2N1C(=O)OC(C)C | inactive | 
9 | CNCc1cc(F)ccc1Oc1ccc(Cl)c(Cl)c1 | inactive | 
10 | c1ccc2c(c1)Cc1ccccc1-2 | inactive | 
11 | NCC1(Cc2noc(=O)[nH]2)CCCCC1 | inactive | 
12 | CCCCCCOC(=O)CC(CC(=O)OCCCCCC)(OC(=O)CCC)C(=O)OCCCCCC | inactive | 
13 | c1ccc(Nc2ccccc2)cc1 | inactive | 
14 | N[C@@H](Cc1c[nH]c2ccccc12)C(=O)O | inactive | 
15 | Oc1cc2ccccc2c2ccccc12 |  | 14.6 µM (active)
16 | Cc1cccc([N+](=O)[O-])c1C | inactive | 
17 | CCC(O)=C1C(=O)CC(C(=O)O)CC1=O (stereo not given) | inactive | 
18 | CCCC(CCC)C(=O)O | inactive | 
19 | Cc1nc(C)nc(N2C[C@@H](C)N(c3ccnc([C@@H](C)O)n3)[C@@H](C)C2)n1 | inactive | 
20 | O=C(O)c1[nH]n(-c2ccc(S(=O)(=O)O)cc2)c(=O)c1N=Nc1ccc(S(=O)(=O)O)cc1 | inactive | 

Row | Compound | outcome | AC50
21 | C[C@@H](Oc1ccc(CNC(=O)c2cccnc2Oc2ccc3c(c2)OCO3)c(F)c1)C(=O)O | inactive | 
22 | CCOc1ccc2c(c1)C(C)=CC(C)(C)N2 | inactive | 
23 | CC(=O)c1ccccc1 | inactive | 
24 | O=C(OC[C@H]1O[C@@H](OC(=O)c2cc(O)c(O)c(OC(=O)c3cc(O)c(O)c(O)c3)c2)[C@H](OC(=O)c2cc(O)c(O)c(OC(=O)c3cc(O)c(O)c(O)c3)c2)[C@@H](OC(=O)c2cc(O)c(O)c(OC(=O)c3cc(O)c(O)c(O)c3)c2)[C@@H]1OC(=O)c1cc(O)c(O)c(OC(=O)c2cc(O)c(O)c(O)c2)c1)c1cc(O)c(O)c(OC(=O)c2cc(O)c(O)c(O)c2)c1 |  | 4.65 µM (active)
25 | S=C([S-])NCCNC(=S)[S-].[Mn+2] | inactive | 
26 | CCCCOC(=O)c1ccc(O)cc1 | inactive | 
27 | CC(C)COC(=O)CCCCC(=O)OCC(C)C | inactive | 
28 | S=C(S)NCCNC(=S)S.[Mn+2].[S-]C([S-])=NCCN=C([S-])[S-].[Zn+2] | inactive | 
29 | CCOC(=O)c1ccc(O)cc1 | inactive | 
30 | O=S(=O)(O)c1ccc(N=Nc2c(O)ccc3cc(S(=O)(=O)O)ccc23)cc1 |  | 20.4 µM (active)
31 | O=C(O)CCN(C1(C(=O)NO)CCCC1)S(=O)(=O)c1ccc(Oc2ccc(F)cc2)cc1 | inactive | 
32 | Cc1ccc(C(C)(C)C)c(O)c1 | inactive | 
33 | CCc1cccc(CC)c1N | inactive | 
34 | O=C(O)Cn1c(=O)n(Cc2ccc(Br)cc2F)c(=O)c2ccc(Cl)cc21 | inactive | 
35 | COc1cc(S(=O)(=O)O)c(C)cc1N=Nc1c(O)ccc2cc(S(=O)(=O)O)ccc12 |  | 6.73 µM (active)
36 | CC(C)(O)c1coc(S(=O)(=O)NC(=O)Nc2c3c(cc4c2CCC4)CCC3)c1 | inactive | 
37 | COCC(C)OCC(C)OCC(C)O (stereo not given) | inactive | 
38 | Cc1oc(-c2ccccc2)nc1CCOc1cccc2c1ccn2CCC(=O)O | inactive | 
39 | O=C(NO)C1(NS(=O)(=O)c2ccc(Oc3ccc(F)cc3)cc2)CCOCC1 | inactive | 
40 | CO[C@H]1/C=C/O[C@@]2(C)Oc3c(C)c(O)c4c(O)c(c(/C=N/N5CCN(C)CC5)c(O)c4c3C2=O)NC(=O)/C(C)=C\C=C\[C@H](C)[C@H](O)[C@@H](C)[C@@H](O)[C@@H](C)[C@H](OC(C)=O)[C@@H]1C | inactive | 
